# Compound activity from PubChem.
# MazEF act: activators of E. coli MazEF toxin-antitoxin RNase; AID 504720; P0AE70; FAM/BHQ RNA-DNA oligo cleavage fluorescence, 5 h; hit rate 0.32% among 350,000; activation, % at 20 µM; in the data active means activation above about 50%
# Target sequence (P0AE70 whole entry, looked up): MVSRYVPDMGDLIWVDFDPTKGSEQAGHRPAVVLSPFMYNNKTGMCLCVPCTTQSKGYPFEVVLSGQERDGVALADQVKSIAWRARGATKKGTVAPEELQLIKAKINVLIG
# Mtb hypoxia rep: reduces hypoxia-regulated biosensor signal in M. tuberculosis | fluorescence inhibition, % (no concentration beside the values) | M. tuberculosis hypoxia-regulated fluorescent reporter, fluorescence | hit rate 0.1% among 300,000; in the data active means fluorescence inhibition mostly above about 23%, no sharp cut-off; inactive means mostly below about 17%
# SSB-PriA inh: blocks PriA binding to SSB C-terminal tail; AlphaScreen SSBct-PriA binding, biotinylated peptide; AID 1272365; inhibition, % at 33 µM; hit rate 0.6% among 430,000; in the data active means inhibition mostly above about 37%, no sharp cut-off; inactive means mostly below about 20%;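 further: plate controls were negative control peptide for no effect and reference peptide for full effect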
# BH1578 lux ind: induces V. cholerae light production without autoinducers. V. cholerae BH1578 lux reporter, luminescence, 6 h. activation, % at 18.7 µM. hit rate 0.16% among 350,000; in the data active means activation mostly above about 9.7%, no sharp cut-off
# * marks the source's active call; other numbers are inactive results; i = inactive; / = no result given; + = active, no number; ! = a repeat was not active. Only some compounds are listed: those with a hit (about 0.94% of all), similar ones and a draw of the others.
SMILES,MazEF act,Mtb hypoxia rep,SSB-PriA inh,BH1578 lux ind
COc1ccc(O[C@H]2CCN(S(=O)(=O)C3CCCCC3)C2)nn1,/,/,-17,/
CCOC(=O)c1ccc(NC(=O)Cn2c(=O)nc(-c3ccccc3)c3cc(Cl)ccc32)cc1,/,/,-20,/
COc1ccc(S(=O)(=O)C(CNC(=O)c2ccc(Br)o2)c2ccco2)cc1 (stereo not drawn),/,/,7,/
O=C(COc1coc(CN2CCc3ccccc3C2)cc1=O)Nc1ccc(F)cc1F,211*,3,-17,-14
CC1(C)C2CCC1(CS(=O)(=O)N1CCC3(CC1)OCCS3)C(=O)C2 (stereo not drawn),/,/,-19,/
O=C(NC(=S)NNC(=O)c1cnccn1)c1ccc(Cl)cc1,6,35*,-6,0
COC(=O)Nc1nc(-c2ccccc2)c(C(=O)c2ccc(Cl)cc2)s1,52*,2,-11,i
COc1cnc(-c2ccccn2)nc1Sc1c(Cl)cccc1Cl,3,-8,-6,i
O=C(CN1CCN(S(=O)(=O)c2ccc(F)cc2)CC1)Nc1ccc(Cl)c(Cl)c1,/,/,-9,/
O=[N+]([O-])c1cc2cccnc2c2ncccc12,-1,/,48*,0
CCCN1CCCc2cc(CCNC(=O)CCc3ccc(OC)cc3)ccc21,/,/,66*,/
COc1ccc(OC)c(Nc2nc(CC(=O)NCc3ccc(F)cc3)cs2)c1,/,/,18*,/
CC(C)Nc1nc(-c2ccccn2)nnc1-c1ccccc1,/,/,154*,/
COc1cnc(-c2ccccn2)nc1OC,/,/,112*,/
CCOC(=O)C(C)Sc1nc(-c2ccccn2)ncc1OC (stereo not drawn),18,4,90*,-2
CC1=CC(=NNc2ccccc2[N+](=O)[O-])CC(C)(C)C1,/,13,117*,/
COc1cc(C(=O)Oc2c(CN3CCOCC3)cc(Cl)c3cccnc23)cc(OC)c1OC,-1,4,87*,0
CC(=O)c1cccc(S(=O)(=O)N(Cc2cccs2)C2CCOCC2)c1,/,/,-6,/
Cc1cc(C)n2nc(C(=O)O)nc2n1,/,/,-11,/
Cc1cc(C(=O)Nc2nc(C(=O)NCCc3cccs3)co2)no1,/,/,-19,/
CCc1ccc(OCC(=O)NNCC(=O)Nc2ccc(OC)cc2)cc1,6,57*,4,5
CCCN1CCCc2cc(CCNC(=O)c3ccccc3C)ccc21,/,/,59*,/
Cn1c(=O)c2[nH]c(-c3ccccc3)c(O)c2n(C)c1=O,+,3,-2,0
CC(=O)c1c(C)[nH]c(C(=O)NC2CCSc3ccccc32)c1C (stereo not drawn),-8,9,45*,i
O=C(/C=C/c1ccc(-c2cccc(C(F)(F)F)c2)o1)c1cccs1,/,/,-1,/
SMILES,MazEF act,Mtb hypoxia rep,SSB-PriA inh,BH1578 lux ind
COc1cnc(-c2ccccn2)nc1Oc1cccc(Cl)c1,-1,-3,7,0
Clc1ccc(OCCn2cnc(Cl)c2Cl)cc1,-1,-1,43*,i
CCCN1CCCc2cc(CCNC(=O)c3cc(OC)cc(OC)c3)ccc21,/,/,59,/
O=C1C(c2ccccc2)=C(N2CC2)c2ccccc21,8,/,41*,i
CCN1CCCc2cc(CCNC(=O)C(=O)NC(C)(C)C)ccc21,/,/,52,/
Cc1cc(C(=O)NCC(c2ccc(N(C)C)cc2)N2CCN(C)CC2)ccc1[N+](=O)[O-] (stereo not drawn),/,/,21,/
Cc1cc(C)n(-c2nc3ccccc3nc2Nc2ccc3c(c2)OCO3)n1,-8,0,-69,0
Cc1ccc(S(=O)(=O)N=C2NC(=O)/C(=C/c3ccc(Br)o3)S2)cc1,/,/,2,/
CCOC(=O)C1(Cc2ccccc2C)CCCN(C(=O)c2ccoc2)C1 (stereo not drawn),5,10,41*,i
Cc1ccnc(NC(=O)C(C)Cn2nc(C)c(C)c2C)c1 (stereo not drawn),/,/,1,/
Cc1sc2nc(SCC(=O)Nc3c(C)n(C)n(-c4ccccc4)c3=O)n(C)c(=O)c2c1C,7,20,-15,0
Cc1csc(NC(=O)CSc2nnc(NC(=O)c3cccc(C(F)(F)F)c3)s2)n1,/,/,-9,/
Cc1sc2nc(SCC(=O)NCc3ccco3)n(C)c(=O)c2c1C,-1,16,-13,i
C/C(=N\NC(=O)c1ccc(-n2cnnn2)cc1)c1ccc(C)cc1,0,/,/,1
Cc1csc(NC(=O)c2cccn2C)n1,6,9,8,i
COc1ccc(N2CCN(C(=O)c3ccc(COc4ccc([N+](=O)[O-])cc4)o3)CC2)cc1,5,-4,40*,-1
C=CCOc1ccc(/C=N/NC(=O)CC(=O)NC2CCCCC2)cc1,514*,/,/,-5
CN(C)c1ccc(NC(=O)Cn2ncn3c(cc4ccccc43)c2=O)cc1,-2,-10,23,-12
O=C(CSCc1ccc(Cl)cc1)Nc1ccccc1O,-13,65*,-21,0
O=C(NCCC(O)c1cc2ccccc2o1)C1CC=CCC1 (stereo not drawn),/,/,7,/
FC(F)(F)c1cnc(C(c2ccccn2)c2ncn[nH]2)c(Cl)c1 (stereo not drawn),10,0,77*,0
CCOC(=O)N1CCN(C(CC(=O)OC)C(=O)OC)CC1 (stereo not drawn),/,/,76*,/
O=C(NCCn1ccnc1-c1ncccn1)NCc1ccc(Cl)cc1,/,/,32,/
Nc1nc(-c2ccccn2)nc2sccc12,/,/,126*,/
CCCOc1cc(N)ccc1C(=O)OCCN(CC)CC,9,-1,4,i
SMILES,MazEF act,Mtb hypoxia rep,SSB-PriA inh,BH1578 lux ind
O=C(Cc1cccc2ccccc12)Nc1nnc(SCC(=O)NC2CCCCC2)s1,/,/,-10,/
Oc1cccc(Nc2c3ccccc3nc3ccccc23)c1,27,/,5,i
CCOC(=O)C1CCCN(c2ncc3c(=O)n(Cc4ccccc4F)c(=O)[nH]c3n2)C1 (stereo not drawn),/,/,3,/
O=c1cc(CSc2nc3ccccc3[nH]2)c2ccccc2[nH]1,3,0,-7,-4
Brc1ccc(Cn2c(-c3ccc(Br)o3)nc3ccccc32)o1,-7,18,57*!,0
Cc1ccc(C)n1-c1ccc(N2CCOCC2)c([N+](=O)[O-])c1,9,-7,13,-1
O=S(=O)(c1ccc2c(c1)OCCO2)N1CCN(c2cnccn2)CC1,/,/,0,/
CCN(Cc1ccncc1)C(=O)CCc1nnc(CCc2ccc(OC)cc2)o1,-7,-3,-7,i
CC(C)COC(=O)CNc1n[nH]c(=S)[nH]c1=O,3,5,0,+
CN(C(=O)COC(=O)c1ccc([N+](=O)[O-])cc1N)c1ccccc1,70*,9,9,0
COC1=C(Nc2ccc(C)cc2)C(=O)c2ccccc2C1=O,11,4,90*,0
O=C(Nc1cccc2c1C(=O)NC2=O)c1ccno1,/,/,-10,/
COc1cnc(-c2ccccn2)nc1Sc1ccccc1Cl,6,4,83*,-2
